The text below walks through data of ChEMBL document CHEMBL4513216, “Probing the Open Global Health Chemical Diversity Library for Multistage-Active Starting Points for Next-Generation Antimalarials” (ACS Infect Dis, 2020).

The whole screen tested about 69,000 compounds, of which about 8,600 (12%) showed an effect of 50% or more. The entries come from a sample that favours strong results as a whole.

The subject of the experiment is Plasmodium berghei. The experiment can be described thus: Screen against P. berghei liver stage (PbLuc), transformed with Luciferase, at 10uM. To be noted: tested at 10 uM. It is filed as functional, HepG2.
As to `COc1cccc(OCC2CCCN(C3CCN(C(C)=O)CC3)C2)c1` (stereo not drawn), the INHIBITION is 15.1%.
The result for `O=C(O)c1c(-c2cncnc2)ncc2c1CCN(Cc1ccco1)C2` reads -27.1%; that for `O=C(COc1ccccc1)N1C[C@@H](O)[C@H](N2CCCC2)C1`, 37%.
For `O=C(c1cccnc1)N1CCCC1C1CCN(Cc2ccccc2)CC1` (stereo not drawn), the INHIBITION came to 73.6%.
The value for `CCn1cnnc1CNC(=O)c1ccc(Cl)cc1I` was 44.1%; that for `Cn1cc([C@@H]2CN(S(C)(=O)=O)C[C@H]2N)c2ccncc21` was -10.795%; that for `Cc1ccc(CN2CCC3(CC2)OC(C(=O)N(C)C)c2ccccc23)o1` (stereo not drawn) was 34%.
Consider `CCN1CCc2cc(-c3cncn3CCNC3CCS(=O)(=O)C3)ccc21` (stereo not drawn), for which the INHIBITION was determined as 27.6%.
With `O=C(c1ccc(NC2CC2)nc1)N1CCC(Nc2cccnn2)CC1`, the INHIBITION is listed as 11.6%.
For the compound `COc1ccccc1-c1ccc(C(=O)N2C[C@@H]3CC[C@H]2CN(C)C3)cc1`, the INHIBITION was 58.3%.
The value for `CCn1cc(CN2CCCN(C(=O)c3ccco3)CC2)cn1` was -61.4%; that for `Cc1nn(C)c2nc(N3CCC(C(O)Cc4ccccc4)CC3)sc12` (stereo not drawn) was 75.1%.
The value for `COc1ccc(CNC(=O)Nc2ccc(=O)n(C)c2)cc1` was 29%; that for `CN(C)c1nccc(N(C)C2CCCCC2)n1` was 25.5%.
The value for `CCc1cnc(N)nc1NCCCn1cc(Cl)cn1` was 64.1%.
For the compound `CN1CCN(C2CCN(Cc3noc(-c4ccccc4)n3)CC2)C1=O`, the INHIBITION was 8.11%.
The value for `Cc1cc(C)c(CNC(=O)NCC2Cc3ccccc32)c(=O)[nH]1` (stereo not drawn) was 0.342%; that for `COCCN(Cc1ccoc1)C(=O)c1ccccn1` was 11.8%; that for `O=S(=O)(c1ccccc1)N1CCCC(c2nccs2)C1` (stereo not drawn) was 31.6%.
The result for `OC1CCCN(Cc2cn(CC3CCN(C4CCSCC4)CC3)nn2)C1` (stereo not drawn) reads 18.3%; that for `COc1cccc(-c2noc(C3CCN(Cc4cn(C)nc4C)C3)n2)c1` (stereo not drawn), 84.8%; that for `Cc1noc(C)c1C(=O)NCC(c1cccc(F)c1)N(C)C` (stereo not drawn), -20.19%.
The value for `CCC(c1ccc(F)cc1)S(=O)(=O)CCO` (stereo not drawn) was 15.9%; that for `CCCOC(=O)c1ccc(-c2ccc(/C=C3\C(=O)NC(=N)N3C)o2)cc1` was -18%.
As for `CCOc1ncccc1C(=O)N1CCCC1c1c(C)nn(C)c1Cl` (stereo not drawn), the INHIBITION is -19.9%.
The value for `O=C(CCCOc1ccc(F)cc1F)N1CCCC(n2cccn2)C1` (stereo not drawn) was 11.4%; that for `N#Cc1ccc(NCc2cccc(OCC3CCCO3)c2)nc1` (stereo not drawn) was 53.8%.
The result for `c1cnc(N2CCO[C@H]3CN(Cc4csnn4)C[C@H]32)nc1` reads 42.7%; that for `Cn1cc(C(=O)Nc2ccc3c(c2)CN(C(=O)C2CC2)CC3)nn1`, -7.25%.
On to `Cc1cnn(CC(C)NCc2ccc(OCc3cscn3)cc2)c1` (stereo not drawn), for which the INHIBITION came to -11.4%.
The result for `COc1cccc(NC(=O)NC2(c3noc(CN(C)C)n3)CCCC2)c1` reads 16.2%; that for `Cc1c(CNCC(C)Oc2cccnc2)c2ccccc2n1CC(N)=O` (stereo not drawn), -36.6%; that for `Cc1nc(N2CCN(C(=O)c3ccco3)CC2)c2c(n1)c(C)nn2C`, 7.66%.
The value for `CN1CCC(CN(C)S(=O)(=O)CC2CCCCC2)CC1` was 72.3%; that for `c1cc(-c2nnc(C3(c4ccc5c(c4)OCO5)CCOCC3)o2)ccn1` was 40.7%; that for `CN1CCOC(C(=O)Nc2ccc3c(c2)nc(C(C)(C)C)n3C)C1` (stereo not drawn) was 93.9%.
The result for `Cc1c(CN2CC[C@@H](N3CCC(O)CC3)[C@H](O)C2)[nH]c2ccc(F)cc12` reads 66.9%; that for `O=C(c1cnccn1)N1C[C@@H](OCc2cccnc2)[C@H]2OCCC[C@H]21`, 14.6%; that for `OCC1(Cc2cccc(Cl)c2)CCCN(c2ncccn2)C1` (stereo not drawn), 11.4%.
As to `CCN(CC1CCOC1)C(=O)Nc1ccc(N2CCCCC2)nc1` (stereo not drawn), the INHIBITION came out at -8.83%.
The value for `Cc1ccccc1OCC(=O)N1CCCC(CNS(C)(=O)=O)C1` (stereo not drawn) was -3.8%; that for `OC[C@@H]1CCCN1Cc1cn(C2CCN(C3CCCC3)CC2)nn1` was 54.4%; that for `O[C@H]1[C@H](n2cc(-c3cccnc3)nn2)c2ccccc2C12CCNCC2` was 31.2%.
The result for `Cc1nn(-c2ccccn2)c2c1C(c1cnn(C)c1)SCC(=O)N2` (stereo not drawn) reads 41.5%; that for `CNC(=O)[C@H]1C[C@@H]2CN(S(=O)(=O)Cc3ccccc3)C[C@@H]2N1C`, -15.7%.
The result for `Cc1ncnc2c1CCN(Cc1ccc3c(c1)OCO3)CC2` reads 41.8%; that for `Cc1cccc(C(=O)N2C[C@@H]3C(CC(=O)N4CCCC4)[C@@H]3C2)n1` (stereo partly drawn), -2.35%; that for `NC(=O)c1cccnc1N1CCN(c2ncnc3c2CCNC3)CC1`, 31.7%.
In the case of `COc1ccc(Nc2nc3c(C)nn(C)c3c(=O)n2C)cc1`, the INHIBITION was 9.04%.
The value for `CSc1ncc(CNC(C)c2cnn(-c3ccc(F)cc3F)c2C)cn1` (stereo not drawn) was 50.3%; that for `NC(=O)N1CCC2(CCN(Cc3ccccn3)C2=O)C1` (stereo not drawn) was 24.5%; that for `COc1ncnc2c1CCN(C(=O)NCc1cccc(F)c1)CC2` was 17.2%.
`CCCn1ncc(-c2ccnc(NC3CCSC3)n2)c1C` (stereo not drawn): the INHIBITION amounted to 49.9%.
